Source: PubChem (several laboratories)
Platelet DG rel: modulates dense granule release in human platelets | human platelet-rich plasma, SFLLRN dense granule ATP release, luminescence | AID 1663 | inhibition, %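 (compounds screened at 7.5 µM in platelet-rich plasma)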 | 0.22% of 300,000 active;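 active = mean replicate score, as percent of positive control, at or above 50; inconclusive = mean below 50 but at least one replicate at or above 50; inactive = mean and every replicate below 50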
TRAIL sens C8: caspase-8 TRAIL sensitization; NB7+C8 cells + TRAIL, ATPlite viability luminescence; inhibition (viability loss, TRAIL sensitization), % at 10 µM; 1% of 360,000 active; AID 624354;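 active = compounds causing at least 50% loss of cell viability in the single-dose screen, relative to plate controls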
STAT3 inh-1: STAT3 signaling inhibition; U3A cells, IL-6 STAT3-luciferase reporter, luminescence; host cell line lacks STAT1; inhibition, % at 5.5 µM; 0.89% of 190,000 active; AID 862;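 active = inhibition above the mean inhibition across all screened compounds plus 3 SD, cut at about 44% in these data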;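 note: 0% = DMSO only wells and 100% = 100 µM nifuroxazide control wells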
STAT1 blocker: inhibitors of IFN-gamma induced STAT1 signaling | inhibition, % at 5.5 µM | 0.35% of 200,000 active | AID 920 | NIH 3T3 STAT1-luciferase reporter, luminescence;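 active = inhibition above a set limit, the mean inhibition across all tested compounds plus 3 SD, cut at about 34% in these data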;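 note: 0% = IFN-gamma with DMSO and 100% = IFN-gamma with 300 µM nifuroxazide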
PPC-1+TRAIL kill: PPC-1 cancer cell killing with TRAIL present. PPC-1 cells + TRAIL, ATPLite viability luminescence. cell killing (% activity), % at 4 µM or 5 µM. 0.41% of 220,000 active;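 active = cell killing above 50% in the first pass at 4 µM, then a duplicate retest at 5 µM averaging 50% or more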;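 note: plate controls were cells with TRAIL plus DMSO for no effect and medium-only wells lacking cells for full effect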
STAT3 inh-2: confirmation of STAT3 signaling inhibitors; shares compounds with STAT3 inh-1; U3A cells, IL-6 STAT3 luciferase reporter, luminescence; cell line lacks STAT1; inhibition, % at 5.7 µM; 45% of 1,200 active; AID 1265;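 active = inhibition above the hit cutoff computed for the primary STAT3 screen, cut at about 44% in these data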;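 note: 0% = IL-6 plus DMSO and 100% = IL-6 plus nifuroxazide control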
NFkB inh STAT3ct: NF-kappaB inhibition in STAT3 inhibitor counter-screen. HEK293T NF-kB luciferase reporter, TNF-alpha induced. shares compounds with STAT3 inh-1. inhibition, % at 5.7 µM. 36% of 1,200 active;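 active = inhibition above the mean of solvent-only control wells plus 3 SD, cutoff set per campaign, cut at about 13% in these data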;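 note: 0% = TNF-alpha with DMSO and 100% = TNF-alpha with MG high control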
STAT1 inh 2: inhibits STAT1, counter-screen to STAT3 inhibitors. shares compounds with STAT3 inh-1. NIH 3T3 STAT1-luciferase reporter, IFN-gamma induced, luminescence. inhibition, % at 5.7 µM. 27% of 1,200 active. AID 1317;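 active = inhibition above the mean plus 3 SD of solvent-only control wells, limit set per screening run, cut at about 16% in these data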;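 note: 0% = DMSO with IFN-gamma and 100% = nifuroxazide control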
Starred values were filed as active, the others as inactive; u = inconclusive; x = no result given; ! = not confirmed by another sample. Only some compounds are listed: those with a hit (about 1.6% of all), similar ones and a draw of the others.

SMILES | Platelet DG rel | TRAIL sens C8 | STAT3 inh-1 | STAT1 blocker | PPC-1+TRAIL kill | STAT3 inh-2 | NFkB inh STAT3ct | STAT1 inh 2
Cc1ccc2nc(-c3ccccn3)c(N)n2c1 | x | 8 | x | x | x | x | x | x
CCOc1ccc(-c2c[n+]3c(n2-c2ccccc2)CCCCC3)cc1 | 4 | 33 | 56* | 28 | 29 | 73* | 5 | 28*
Cc1ccc(S(=O)(=O)NCC(=O)NCc2ccncc2)cc1 | -6 | -13 | -7 | 0 | 11 | x | x | x
COc1ccc(CNC(=O)CC[C@H]2O[C@@H](n3cnc4c(NC(=O)c5ccccc5)ncnc43)[C@H](O)[C@@H]2O)cc1 | x | -32 | x | x | x | x | x | x
Cc1ccc2nc(-c3cc(N)cc(N)c3)oc2c1 | 24 | 76* | 43* | 3 | 28 | 25 | 5 | -15
Cc1cn(CC(=O)NCC(c2ccccc2)c2ccccc2)c(=O)[nH]c1=O | x | -5 | x | x | x | x | x | x
COc1ccc(C(=O)Cn2c(=N)n(C)c3ccccc32)cc1 | 6 | 1 | x | x | 15 | x | x | x
CC(=O)c1sc(NC(=O)C2COc3ccccc3O2)nc1C (centres undefined) | -5 | -11 | 74* | 20 | x | 34 | -2 | -43
COC(=O)c1sccc1N/N=C/c1cccc(OC)c1O | 32 | 25 | 60* | -4 | 21 | 19 | -9 | -3
COc1ccc(CCCNC(=O)C2(C)Cc3c(-c4ccc5c(c4)OCO5)ccnc3O2)cc1 (centres undefined) | x | -3 | x | x | x | x | x | x
CCOC(=O)N1CCN(C(=O)CSCC(=O)Nc2nc(-c3ccc(-c4ccccc4)cc3)cs2)CC1 | 1 | 62* | 72* | 0 | 24 | 73* | 15* | -8
N#C/C(=C\c1ccc(N2CCOCC2)o1)c1nc2ccccc2[nH]1 | 29 | 57* | 66* | -66 | 14 | 14 | -28 | -163
CCCNC(=O)c1cc(C2CCCN(C(=O)c3ccc(NC(C)=O)cc3)C2)on1 (centres undefined) | x | 5 | x | x | x | x | x | x
Cc1ccc(S(=O)(=O)Nc2ccc(NC(=O)Nc3cccc(C(F)(F)F)c3)cc2)cc1 | -11 | -5 | 1 | -6 | -1 | x | x | x
CCCCC[n+]1cccc2c3ccccc3ccc21 | 0 | 34 | 73* | 31 | 34 | 66* | 21* | 24*
Cn1c(-c2cccc(Br)c2)cnc1NCc1ccccc1O | -12 | -3 | x | x | x | x | x | x
CCOc1ccc(/C=N/Nc2ccccn2)cc1 | 17 | 59* | 50* | -8 | 45 | 7 | -28 | -112
CC(C)n1c(NCCc2ccccc2)nc2c1c(=O)n(C)c(=O)n2C | -4 | 14 | 45* | 31 | -3 | 38 | 8 | 32*
Brc1ccc(-c2cn3nc4c(nc3n2)CCCC4)cc1 | -1 | -10 | 77* | 30 | 8 | 25 | -38 | -119
Brc1ccc(-c2nc(-c3ccccn3)no2)o1 | -5 | 43 | 75* | 36* | 41 | 33 | -4 | -48
CCC(C)C(=O)N1CCc2cc(-c3csc(N)n3)ccc21 (centres undefined) | -1 | 27 | 28 | -35 | 10 | x | x | x
Cc1ccc(-n2c(-c3ccccc3)c[n+]3c2CCC3)cc1 | -7 | 37 | 62* | 26 | 21 | 50* | 2 | 23*
Brc1ccc(-c2nnc3sc(CN4CCc5ccccc5C4)cn23)cc1 | x | 14 | x | x | x | x | x | x
Oc1c(C=Nc2cccc3cccnc23)sc2ccccc12 | 23 | x | -20 | 0 | 3 | x | x | x
CCc1ncc(CN2CCCC(C(=O)Nc3ccc(-c4cscn4)cc3)C2)cn1 (centres undefined) | 1 | -27 | x | x | x | x | x | x
SMILES | Platelet DG rel | TRAIL sens C8 | STAT3 inh-1 | STAT1 blocker | PPC-1+TRAIL kill | STAT3 inh-2 | NFkB inh STAT3ct | STAT1 inh 2
Cc1cc(CN(C)C(=O)c2cc(COc3ccc4ncccc4c3)on2)on1 | -1 | 18 | 58* | 21 | 10 | 56* | 19* | 19*
CCOc1cc(-c2cc(-c3ccc(N)cc3)nc(N)c2C#N)ccc1O | -6 | 5 | 2 | 3 | -17 | x | x | x
CCc1nc2c(OCC(=O)C(C)(C)C)cccn2c1N(C)C(=O)CC(C)C | x | -6 | x | x | x | x | x | x
CCOc1ccc(S(=O)(=O)NCc2ccncc2)cc1 | 3 | 11 | 88* | 28 | -11 | 82* | 34* | 24*
COc1ccc2oc(=Nc3cccc(F)c3)c(C(N)=O)cc2c1 | 5 | -31 | 12 | -28 | 25 | x | x | x
c1ccc2oc(-c3csc(N4CCOCC4)n3)cc2c1 | -5 | 53* | 58* | 20 | -2 | 31 | -17 | -103
CC(C)c1nnc(NC(=O)c2ccc3c(c2)OCO3)s1 | 2 | 26 | 79* | 22 | 36 | 48* | 4 | -56
COc1ccc(-c2cc3nc4n(c(=O)c3s2)CCCCC4)cc1 | 0 | 27 | x | x | 31 | x | x | x
COc1ccccc1N1CCN(CCS(=O)(=O)c2cc(Cl)ccc2Cl)CC1 | x | -2 | x | x | x | x | x | x
Cc1ccc2c(COC(=O)C3=COCCO3)cc(=O)oc2c1 | -6 | 8 | 44* | -36 | 33 | -3 | -34 | -81
CC1CCC(C(C)C)C(OC(=O)Cn2c(-c3ccccc3)[n+](C)c3ccccc32)C1 (centres undefined) | -11 | 58*! | 53*! | 20 | 24 | 34 | 3 | 22*
Cc1cc(C)c(C)c(OCC(=O)O/N=C(\N)c2ccccn2)c1 | -12 | 2 | 15 | -2 | 30 | x | x | x
CCN1/C(=C/c2sc(-c3ccccc3C)c[n+]2C)Sc2ccccc21 | 4 | 36 | 91* | 30 | x | 94* | 54* | 32*
CC1=C(C(=O)N2CCOCC2)CC(CC(=O)NCCCCc2ccccc2)C(=O)N1CCC1=CCCCC1 (centres undefined) | x | -3 | x | x | x | x | x | x
N=c1c2c(n(Cc3ccc(Br)cc3)c3c1CCC3)CCCC2 | -1 | 27 | 63* | 19 | 43 | 49* | 1 | 22*
CC(=O)Nc1nc2ccccc2[nH]1 | 2 | -13 | 8 | -14 | -15 | x | x | x
CCOc1ccc(OCCC(=O)N(CCC2=CCCCC2)c2c(N)n(Cc3ccccc3)c(=O)[nH]c2=O)cc1 | 12 | -15 | x | x | x | x | x | x
COc1ccc(OC)c2sc(N(CCCN(C)C)C(=O)CCS(=O)(=O)c3ccccc3)nc12 | 2 | 32 | x | x | x | x | x | x
Cn1nc(CC(=O)Nc2cccc3ncccc23)c2ccccc2c1=O | -6 | 22 | 46* | 12 | 20 | 33 | 5 | 17*
O=C(Nc1ccc(NC(=O)c2cc3ccccc3o2)cc1)c1ccc2c(c1)OCCO2 | 1 | 30 | 47* | 24 | 1 | 51* | 54* | 23*
COc1ccc(/C=N/Nc2cc(OC)ncn2)cc1 | 52* | 61* | 51* | -59 | 45 | 3 | -25 | -139
COc1cccc(/C=N/Nc2nc3ccccc3n3cnnc23)c1 | 4 | 24 | 2 | -4 | 19 | x | x | x
